Screening results (PubChem BioAssay)
Most compounds without a hit are left out; they make up all but 10% or so of the library.
3T3 cytotox: cytotoxic compounds in NIH 3T3 cells. NIH 3T3 viability, CellTiter-Glo ATP luminescence, 48-72 h. Potency, µM (titrated, usually from 96.7 µM), inactives show at the highest dose activity change, negative = cytotoxicity, actives largely listed as inhibitors. 94,000 tested, 4.3% active. AID 1345082; note: % is set by controls: 0 for no effect and ±100 for the full control effect; nearly all actives have a fitted effect of over 55% in size
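Mouse fibroblast NIH 3T3 cells, 400 per well, received compound via pintool and were incubated for 48 or 72 hr prior to CellTiter-Glo ATP luminescence measurement.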
GPT2 inh: inhibitors of human GPT2 alanine aminotransferase | AID 1671188 | Potency, µM (highest dose often 57.7 µM), for inactives: at the top dose activity change, negative = inhibition, most hits filed as inhibitors | 100,000 tested, 0.25% active | Q8TD30 | Recombinant GPT2, coupled pyruvate oxidase/HRP Amplex Red fluorescence; note: % is set by controls: 0 for no effect and ±100 for the full control effect; nearly all actives have a fitted effect of over 60% in size
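Inhibition is scored from Amplex Red fluorescence generated when pyruvate oxidase and HRP act on pyruvate released by GPT2. Reactions contain 10ng/uL enzyme, 250uM a-KG and 2mM L-alanine and run 30 min at room temperature.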
Luciferase inh: inhibitors of firefly (Photinus pyralis) luciferase; purified P. pyralis luciferase, luminescence, biochemical; Potency, µM (titrated, usually from 115 µM), actives largely listed as inhibitors; 76,000 tested, 2.5% active; note: % is set by controls: 0 for no effect and ±100 for the full control effect; nearly all actives have a fitted effect of over 65% in size
Target sequence (P08659 whole entry, looked up): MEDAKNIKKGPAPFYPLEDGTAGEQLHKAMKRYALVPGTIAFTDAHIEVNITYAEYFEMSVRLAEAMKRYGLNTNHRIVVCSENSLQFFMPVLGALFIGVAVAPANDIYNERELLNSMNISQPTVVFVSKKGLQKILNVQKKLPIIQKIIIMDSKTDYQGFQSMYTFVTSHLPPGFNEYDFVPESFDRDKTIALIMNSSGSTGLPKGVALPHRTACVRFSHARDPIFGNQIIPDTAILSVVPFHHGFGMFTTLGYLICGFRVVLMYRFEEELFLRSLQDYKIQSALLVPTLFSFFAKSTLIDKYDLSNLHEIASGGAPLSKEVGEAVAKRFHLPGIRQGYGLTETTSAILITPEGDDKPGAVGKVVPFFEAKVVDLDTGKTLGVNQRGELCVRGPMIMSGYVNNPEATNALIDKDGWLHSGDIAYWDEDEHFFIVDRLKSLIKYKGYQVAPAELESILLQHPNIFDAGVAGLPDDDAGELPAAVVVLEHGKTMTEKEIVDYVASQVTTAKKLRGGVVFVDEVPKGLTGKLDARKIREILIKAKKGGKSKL
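FLuc 10nM, D-luciferin 10uM, ATP 10uM, Mg acetate 10mM, Tris acetate pH 7.5, Tween/BSA; cpd qHTS; enzyme added last; CCD luminescence.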
HEK cytotox: HEK 293 cell cytotoxicity; HEK 293 viability, ATP luminescence (CellTiter-Glo), 48-72 h; Potency, µM (top dose mostly 115 µM), inactives show at the top dose activity change, negative = cytotoxicity, most hits filed as inhibitors; 94,000 tested, 6.6% active; AID 1345083; note: % is set by controls: 0 for no effect and ±100 for the full control effect; nearly all actives have a fitted effect of over 60% in size
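Cells seeded first (HEK 293, 250 cells/well), then compound added by pintool. Incubation ran 48 or 72 hr at 37 degree Celsius. CellTiter-Glo was added and luminescence imaged after 10 min at room temperature.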
hNpr1 antagonist: blocks ANP-stimulated signaling of human Npr1 receptor | HEK293 hNpr1 GloSensor cGMP, ANP-stimulated luminescence | Potency, µM (titrated, usually from 46.3 µM), inactives show at the highest dose activity change, negative = inhibition, most hits filed as inhibitors | 76,000 tested, 1.6% active | AID 1347048; calls by dose curve; note: % is set by controls: 0 for no effect and ±100 for the full control effect; nearly all actives have a fitted effect of over 60% in size
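HEK293 cells stably expressing human Npr1 and cGMP GloSensor pGS-40F, loaded 2 h with 2% GloSensor reagent, given compound 30 min at room temperature. Luminescence read before and 20 min after 0.1 nM hNppA.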
Npr1 antag conf: hNpr1 antagonism, confirmation assay; shares compounds with hNpr1 antagonist; HEK293 hNpr1 cGMP GloSensor luminescence, ANP-stimulated; Potency, µM (doses to about 57.6 µM), without a hit: at the highest dose activity change, negative = inhibition, hits mostly inhibitors; 1,400 tested, 76% active; AID 1347044; calls by dose curve; note: nearly all actives have a fitted effect of over 70% in size
Npr2 selectivity: hNpr2 antagonism, selectivity versus Npr1; shares compounds with hNpr1 antagonist; HEK293 hNpr2 GloSensor cGMP luminescence, CNP-stimulated; Potency, µM (top dose mostly 57.6 µM), for the others: at the top dose activity change, negative = inhibition, usual class: inhibitors; 1,400 tested, 67% active; calls by dose curve; note: nearly all actives have a fitted effect of over 70% in size
FLuc inh counter: FLuc enzyme inhibition, Npr1 counter-screen | shares compounds with hNpr1 antagonist | purified FLuc enzyme, luminescence, Km substrate | Potency, µM (series often up to 57.6 µM), without a hit: at the highest dose activity change, negative = inhibition, usual class: inhibitors | 1,400 tested, 0.7% active | AID 1347047; note: 0% is about no effect
GloSensor ctrl: counter-screen for Npr1 antagonists: GloSensor control cell line; 1,400 tested, 69% active; Potency, µM (highest dose often 57.6 µM), inactives show at the top dose activity change, negative = inhibition, actives largely listed as inhibitors; HEK293 GloSensor cGMP, SNP-stimulated, luminescence; shares compounds with hNpr1 antagonist; calls by dose curve; note: % is set by controls: 0 for no effect and ±100 for the full control effect; nearly all actives have a fitted effect of over 70% in size
An asterisk follows results filed as active; i = inactive; ? = inconclusive; · = not tested or not shown; [ ] = another dose, or the depositor's remark. Unless noted, calls come from the whole dose curve; as a rule, active = well fitted curve in the direction sought with a large enough effect; inconclusive = small, poorly fitted or top-dose-only effect, or another doubt; inactive = no such curve, though single readings can be large; an effect the other way counts as inactive or inconclusive. Potency is the fitted concentration of half-maximal effect.

SMILES | 3T3 cytotox | GPT2 inh | Luciferase inh | HEK cytotox | hNpr1 antagonist | Npr1 antag conf | Npr2 selectivity | FLuc inh counter | GloSensor ctrl
COc1ccc(C(=O)N2CCC3(CC2)N=C(c2ccc(Br)cc2)NO3)cc1 | -23% | i | i | ? | 10µM* | 12µM* | 14µM* | 1% | 9.7µM*
CNC(=O)[C@H]1C[C@H](Oc2ccccc2)CN1C(=O)c1ccc(OC)c(OC)c1 | i | -12% | i | -2% | -12% | · | · | · | ·
CO[C@H]1[C@H](NC(=O)c2cc(C)nn2C)c2ccccc2C12CCNCC2 | 0% | 0%[11.5 µM] | i | 1% | 3% | · | · | · | ·
COc1cccc(CNC(=O)[C@@H]2C[C@@H](O)CN2C2CCN(C(=O)c3sccc3C)CC2)c1 | -12% | i | i | -4% | 0% | · | · | · | ·
CCOC(=O)c1ccc(NC(=O)Cn2c(N3CCC(C)CC3)nc(C)cc2=O)cc1 | ? | -21% | i | ? | 14µM* | 22µM* | 19µM* | 4% | 22µM*
Cc1nn2c(c1-c1ccccc1OCc1ccccc1)N(C(=O)Cc1ccccn1)CCC2 | ? | -7%[88.5 µM] | i | ? | ? | 20µM* | 13µM* | 1%[86.2 µM] | -20%[86.2 µM]
O=C(CCc1conc1-c1ccccc1F)NCc1cccc(Br)c1 | ? | i | i | -21% | 1% | · | · | · | ·
c1c(CC2CCCCC2)nnn1[C@H]1CO[C@H]2[C@@H]1OC[C@@H]2NCC1CCCCC1 | ? | i | i | ? | -21%[70.6 µM] | · | · | · | ·
COc1ccc(NC(=O)c2ccc3c(c2)N(S(=O)(=O)c2ccccc2)CC3)cc1 | -2% | i | i | ? | 10µM* | 24µM* | 24µM* | -14% | 22µM*
Cc1cccc(NC(=O)Cn2c(N(C)Cc3ccccc3)nc(C)cc2=O)c1 | ? | 2% | i | ? | 20µM* | 22µM* | 22µM* | -2% | 22µM*
O=C(NCc1cccnc1)C1CCCCN1Cc1ccc(-c2ccsc2)cc1 (centres undefined) | ? | i | · | ? | · | · | · | · | ·
CC(C)(C)NC(=O)NCc1nnc2n1C(C(=O)NCc1ccccn1)CC2 (centres undefined) | -13% | 1% | · | -20% | · | · | · | · | ·
Cc1nn(-c2ccc(C(F)(F)F)cc2)c(C)c1[C@@H]1C=C[C@@H](NC(=O)C2CCCCC2)C1 | ? | i | i | ? | ? | · | · | · | ·
O=C(NCc1cccc(F)c1)c1nc2c(o1)CCN(Cc1cc(F)ccc1F)CC2 | 50µM* | 3%[88.5 µM] | i | ? | ? | 40µM* | ? | 0%[86.2 µM] | 40µM*
Cc1oc(-c2cccc(C(F)(F)F)c2)nc1CN1CCCC(CO)C1 (centres undefined) | -27% | -4% | i | ? | 2% | · | · | · | ·
Cn1nc(C2CCN(S(=O)(=O)c3ccc4c(c3)CCCC4)CC2)n(C2CCCC2)c1=O | ? | i | i | ? | 11µM* | 19µM* | 19µM* | 1% | 14µM*
O=C(c1ccccc1)N1CCN(c2cc(-c3ccc(Cl)cc3)[nH]n2)CC1 | ? | i | i | ? | ? | ? | ? | 0% | ?
Cc1ccc(C(=O)N2CCC(Cc3nc(-c4ccccc4)no3)CC2)c(C)c1 | ? | i | i | 50µM* | 6.3µM* | 3.9µM* | 5.4µM* | 1% | 3.9µM*
COc1ccc(Cl)cc1NC(=O)Cn1c(N2CCC(C)CC2)nc(C)cc1=O | ? | -19% | i | 45µM* | 11µM* | 19µM* | 19µM* | 1% | 15µM*
CCOc1ccccc1C(=O)N1CCC(n2cc(-c3nc(-c4ccccc4)no3)nn2)CC1 | ? | i | i | 40µM* | ? | 24µM* | ? | -21% | ?
CC1=NS(=O)(=O)N(C)C=C1C(=O)OCc1noc(-c2cccs2)n1 | ? | i | i | ? | 10µM* | 22µM* | 19µM* | -2% | 22µM*
CCn1ccc(C(=O)N2CCN(C(=O)N3CC4CC(C3)[C@H]3CCCC(=O)N3C4)CC2)n1 (some centres undefined) | i | i | i | -5% | 3% | · | · | · | ·
O=C1NCCCCCCN(C(=O)NCc2ccccc2)[C@H]2CCCC[C@@H]12 | -11% | i | i | -8% | 4% | · | · | · | ·
O=C(NCCc1ccccc1)c1nc2sccn2c1-c1cccnc1 | ? | -8% | · | -19% | · | · | · | · | ·
COc1ccc(CCNC(=O)c2nc3sccn3c2-c2cccc(C(F)(F)F)c2)cc1 | -26%[138 µM] | -8%[88.5 µM] | · | 0%[172 µM] | · | · | · | · | ·
SMILES | 3T3 cytotox | GPT2 inh | Luciferase inh | HEK cytotox | hNpr1 antagonist | Npr1 antag conf | Npr2 selectivity | FLuc inh counter | GloSensor ctrl
Cc1ccc(C2Cn3nnc(C(=O)N4CCN(C(=O)c5cccc(Cl)c5)CC4)c3CO2)cc1 (centres undefined) | ? | i | i | 32µM* | ? | 15µM* | 22µM* | 2% | 14µM*
O=C(Nc1ccccc1)c1cnc2c(c1)N(C(=O)Cc1ccc(O)cc1)CCC2 | -17%[138 µM] | 2%[88.5 µM] | i | ? | 28µM* | 35µM* | 35µM* | -3%[86.2 µM] | 35µM*
CCN(Cc1noc(C)n1)C(=O)c1coc(COc2ccc3c(c2)OCO3)n1 | -23% | ? | i | -28% | 4% | · | · | · | ·
Cn1cc(CN2CCN(C(c3ccccc3)c3ccccc3)CC2)cc1C#N | ? | 0%[11.5 µM] | i | ? | -3% | · | · | · | ·
O=C(Nc1ccc(Cl)cc1)N1CCC(C(=O)N2CCC(c3ccccc3)CC2)CC1 | ? | 3% | · | ? | · | · | · | · | ·
O=C([C@@H]1C[C@H](Oc2cccnc2)CN1C(=O)COc1ccc(F)cc1)N1CCOCC1 | -14% | -28% | i | -19% | -1% | · | · | · | ·
O=C(NCc1ccccc1)[C@@H]1Cc2nc[nH]c2CN1Cc1ccc(Cl)cc1 | ? | i | i | ? | -11%[70.6 µM] | · | · | · | ·
